About 1,500 (3.8%) of roughly 39,000 compounds were called active. The sample as a whole holds a higher share of actives than the screen did.
tested on: HSkMC (human skeletal muscle cells); assay: cytotoxicity call (relative viability < 0.9); settings: 10 µM

| SMILES | cytotoxicity call |
| --- | --- |
| C=CCC[C@@H](Cc1ccc(F)cc1)C(=O)OC[C@H](Cc1c[nH]c2ccccc12)NC(=O)[C@@H](CC=C)CC(=O)N[C@H](CO)Cc1ccccc1 | inactive |
| C[C@H](CO)N1C[C@H](C)[C@H](CN(C)Cc2ccc(C(=O)O)cc2)Oc2ccc(NS(=O)(=O)c3cn(C)cn3)cc2C1=O | inactive |
| CC(C)=C[C@H]1[C@@H](c2nc3cc(Br)ccc3o2)C1(C)C | inactive |
| C[C@@H]1CN([C@H](C)CO)C(=O)c2cc(NC(=O)NC3CCCCC3)ccc2O[C@H]1CN(C)C(=O)Nc1cccc2ccccc12 | inactive |
| CC(C)NC(=O)Nc1ccc2c(c1)C(=O)N([C@@H](C)CO)C[C@@H](C)[C@@H](CN(C)S(=O)(=O)c1cn(C)cn1)OCCCC[C@H](C)O2 | inactive |
| CS(=O)(=O)N1CC(=O)Nc2ccccc21 | inactive |
| Cc1noc(C)c1NC(=O)Nc1cccc2c1O[C@H](CN(C)S(=O)(=O)c1ccccc1)[C@@H](C)CN([C@@H](C)CO)C2=O | inactive |
| O=C(C[C@@H]1CC=CCC[C@@H](Cc2ccc(F)cc2)C(=O)OC[C@H](Cc2ccccc2)NC1=O)NCCO | inactive |
| C[C@H]1CN([C@@H](C)CO)C(=O)c2cc(-c3cccc(C#N)c3)cnc2O[C@@H]1CN(C)C(=O)c1cnccn1 | inactive |
| C[C@@H]1CN([C@@H](C)CO)S(=O)(=O)c2ccc(C#CC3CC3)cc2O[C@H]1CN(C)Cc1ccc(F)cc1 | inactive |
| Cc1c2oc3c(C)ccc(C(=O)N[C@@H]4C(=O)N[C@@H](C(C)C)C(=O)N5CCC[C@H]5C(=O)N(C)CC(=O)N(C)[C@@H](C(C)C)C(=O)O[C@@H]4C)c3nc-2c(C(=O)N[C@@H]2C(=O)N[C@@H](C(C)C)C(=O)N3CCC[C@H]3C(=O)N(C)CC(=O)N(C)[C@@H](C(C)C)C(=O)O[C@@H]2C)c(N)c1=O | inactive |
| COc1ccc([Si](C)(C)[C@H]2[C@H](CCO)O[C@@]3(C(=O)N(Cc4ccccc4)c4ccc(N5C(=O)c6cccc7cccc5c67)cc43)[C@@H]2C)cc1 | inactive |
| C[C@@H]1CCCCO[C@@H](CN(C)C(=O)NC2CCCCC2)[C@@H](C)CN([C@H](C)CO)C(=O)c2cc(NC(=O)CCCCCC(=O)Nc3ccccc3N)ccc2O1 | inactive |
| C[C@H](NC(=O)[C@@H]1N[C@@H]2c3ccc(-c4ccc(C(=O)N(C)C)cc4)c(=O)n3C[C@@H]2[C@H]1CO)c1ccccc1 | inactive |
| C[C@H]1CCCCO[C@H](CN(C)C(=O)Nc2cccc3ccccc23)[C@@H](C)CN([C@@H](C)CO)C(=O)c2cc(NS(=O)(=O)c3cn(C)cn3)ccc2O1 | inactive |
| C[C@H]1CN([C@@H](C)CO)C(=O)c2cccc(NC(=O)Nc3ccc4c(c3)OCO4)c2O[C@@H]1CN(C)Cc1ccc(-c2ccccc2)cc1 | inactive |
| COCC(=O)N1[C@@H]2c3ccc(C4=CCCCC4)c(=O)n3C[C@@H]2[C@@H](CO)[C@@H]1C(=O)N1CCN(C)CC1 | inactive |
| Cc1noc(C)c1S(=O)(=O)N(C)C[C@H]1Oc2ccc(NS(C)(=O)=O)cc2CC(=O)N([C@H](C)CO)C[C@@H]1C | inactive |
| C[C@H]1CCCCO[C@@H](CN(C)C)[C@@H](C)CN([C@@H](C)CO)C(=O)c2cc(NS(=O)(=O)c3cn(C)cn3)ccc2O1 | inactive |

| SMILES | cytotoxicity call |
| --- | --- |
| COc1ccc(S(=O)(=O)N(C)C[C@@H]2Oc3ccc(N(C)C)cc3CC(=O)N([C@H](C)CO)C[C@@H]2C)cc1 | active |
| C[C@@H]1CN([C@@H](C)CO)C(=O)CCCn2cc(nn2)CO[C@H]1CN(C)C(=O)Nc1cccc(Oc2ccccn2)c1 | inactive |
| C[C@H](CO)N1C[C@H](C)[C@H](CN(C)Cc2ccc(C(=O)Nc3ccccc3N)cc2)OCc2cn(nn2)CCCC1=O | inactive |
| COc1ccc(NC(=O)Nc2ccc3c(c2)CC(=O)N([C@@H](C)CO)C[C@H](C)[C@@H](CN(C)C(=O)Nc2ccc(C(F)(F)F)cc2)O3)cc1 | inactive |
| Cc1n[nH]c(N/N=C/c2ccccn2)nc1=O | active |
| C[C@@H]1CN([C@H](C)CO)C(=O)Cc2cc(NC(=O)CCCCCC(=O)Nc3ccccc3N)ccc2O[C@@H]1CN(C)C(=O)Nc1ccc(F)cc1 | inactive |
| C=CCC[C@H](Cc1ccc(F)cc1)C(=O)OC[C@@H]1CCCN1C(=O)[C@@H](CC=C)CC(=O)N(CCO)Cc1ccccc1 | active |
| COc1ccccc1N1CCN(CC(O)COc2cccc3ccccc23)CC1 (stereo unspecified) | inactive |
| C[C@@H]1CCCCO[C@H](CN(C)C(=O)Cc2ccccc2)[C@@H](C)CN([C@@H](C)CO)C(=O)c2cc(NS(=O)(=O)c3ccc(F)cc3)ccc2O1 | inactive |
| O=C(O)CCC(=O)O | inactive |
| C[C@@H]1CCCCO[C@@H](CN(C)C(=O)Cc2ccccc2)[C@@H](C)CN([C@H](C)CO)C(=O)c2cc(NC(=O)c3ccccc3)ccc2O1 | inactive |
| C[C@H](CO)N1C[C@H](C)[C@H](CN(C)Cc2ccc(F)cc2)Oc2ncc(C#Cc3cccnc3)cc2C1=O | inactive |
| C[C@@H]1CCCCO[C@@H](CN(C)Cc2ccccc2)[C@H](C)CN([C@@H](C)CO)C(=O)c2cc(NC(=O)Nc3ccc(C(F)(F)F)cc3)ccc2O1 | inactive |
| C[C@@H]1CN([C@@H](C)CO)C(=O)c2cc(NC(=O)c3ccccc3)ccc2O[C@@H](C)CCCCO[C@@H]1CN(C)Cc1ccccc1 | inactive |
| COc1ccc(CN(C)C[C@H]2Oc3ccc(NC(=O)Nc4ccc(C(F)(F)F)cc4)cc3C(=O)N([C@@H](C)CO)C[C@H]2C)cc1 | active |
| C[C@@H]1CN([C@@H](C)CO)C(=O)c2cc(NC(=O)Nc3ccc(C(F)(F)F)cc3)ccc2O[C@@H](C)CCCCO[C@H]1CN(C)Cc1ccc(C(F)(F)F)cc1 | inactive |
| CC(=O)[C@]1(N)Cc2c(O)c3c(c(O)c2[C@@H](O[C@H]2C[C@H](O)[C@H](O)CO2)C1)C(=O)c1ccccc1C3=O | active |
| CS(=O)(=O)N1CCN(Cc2cc3nc(-c4cccc5n[nH]cc45)nc(N4CCOCC4)c3s2)CC1 | active |
| C[n+]1cc2c3c(ccc2c2ccc4cc5c(cc4c21)OCO5)OCO3.[Cl-] | active |
